According to the supplement of paper PMC6555819:

Experiments:
Assay in all cases: PBM binding z-score (relative to random genomic background probes); higher = stronger binding; sequences stand for … in GC…GCGATTGACAGCGTAGAATGAAGG
[1] = system: PPARg:RXRa DBDmut IVT, anti-RXR (DBD mutation: RXRa K156A/R161A, NR concentration 270 nM, RXRa partner concentration 90 nM)
Outline: (§1)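 Scanned fluorescence from custom Agilent 4×180K protein-binding microarrays was regression-normalized. Binding z-scores use random background probes as reference. Ligand-free nuclear receptor dimers were incubated on the arrays for 1 h and detected with antibodies against each partner (one per run).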

[2] = system: PPARg:RXRa IVT, anti-PPARg (NR concentration 270 nM, RXRa partner concentration 90 nM)
Outline: as §1

[3] = system: PPARg DBDmut:RXRa IVT, anti-PPARg (DBD mutation: PPARg1 K132A/R137A, NR concentration 270 nM, RXRa partner concentration 90 nM)
Outline: as §1

[4] = system: PPARg DBDmut IVT, anti-PPARg (DBD mutation: PPARg1 K132A/R137A, NR concentration 270 nM)
Outline: as §1

[5] = system: PPARg homodimer (NR concentration 180 nM)
Outline: as §1

[6] = system: PXR:RXRa (NR concentration 270 nM, RXRa partner concentration 90 nM)
Outline: as §1

[7] = system: PXR homodimer (NR concentration 270 nM)
Outline: as §1

[8] = system: RARa:RXR (NR concentration 270 nM, RXRa partner concentration 90 nM)
Outline: as §1

[9] = system: RARa homodimer (NR concentration 270 nM)
Outline: as §1

[10] = system: RARb:RXRa (NR concentration 270 nM, RXRa partner concentration 90 nM)
Outline: as §1

[11] = system: RARb homodimer (NR concentration 270 nM)
Outline: as §1

[12] = system: RARg:RXRa (NR concentration 270 nM, RXRa partner concentration 90 nM)
Outline: as §1

[13] = system: RARg homodimer (NR concentration 270 nM)
Outline: as §1

[14] = system: RXRa DBDmut IVT, anti-RXR (DBD mutation: RXRa K156A/R161A, NR concentration 90 nM)
Outline: as §1

[15] = system: RXRa homodimer (NR concentration 180 nM)
Outline: as §1

[16] = system: THRa:RXRa (NR concentration 90 nM, RXRa partner concentration 90 nM)
Outline: as §1

[17] = system: THRa homodimer (NR concentration 90 nM)
Outline: as §1

[18] = system: VDR:RXRa (NR concentration 270 nM, RXRa partner concentration 90 nM)
Outline: as §1

[19] = system: VDR homodimer (NR concentration 270 nM)
Outline: as §1

Sequence	PBM binding z-score [1]	PBM binding z-score [2]	PBM binding z-score [3]	PBM binding z-score [4]	PBM binding z-score [5]	PBM binding z-score [6]	PBM binding z-score [7]	PBM binding z-score [8]	PBM binding z-score [9]	PBM binding z-score [10]	PBM binding z-score [11]	PBM binding z-score [12]	PBM binding z-score [13]	PBM binding z-score [14]	PBM binding z-score [15]	PBM binding z-score [16]	PBM binding z-score [17]	PBM binding z-score [18]	PBM binding z-score [19]
TCTAGCAGGCCAGAGAGTCACTCAAGAGGTACGG	0.614	-0.685	-1.43	-1.33	-0.979	-0.468	-0.71	-0.29	-0.925	-0.0563	-0.56	-0.0784	-0.0814	-0.229	0.33	-0.304	-1.31	-0.279	-0.865
CGTCAAAGTTCAACTAAGGTAACGTTAAGCACGC	0.539	2.1	1.06	1.28	3.26	5.84	4.4	4.54	2.15	5.22	4.42	6.02	6.57	4.55	5.24	5.42	2.19	4.69	4.26
TAGCCTAGGTCATGCGAGCCAGTATAGTGTCGGC	1.99	2.77	0.571	0.0763	1.17	1.38	-0.628	2.33	-0.182	3.72	2.67	3.75	3.79	0.876	3.03	2.98	1.03	1.92	0.235
TCTCGAAGGACACGAAAGGTCAGAGCTCGACATC	2.34	1.64	0.0703	0.551	1.75	3.79	0.247	4.04	0.683	4.23	4.81	4.59	4.73	1.37	4.17	3.39	0.878	3.06	0.702
CCAGACAGGTGAAAGGAAACTCAGTCTGGTACGC	1.07	0.474	-0.232	-0.58	0.283	-0.274	-0.261	0.0734	-0.148	0.522	-0.0541	0.0543	0.198	-0.167	0.41	-0.104	-0.669	-0.116	-0.334
TCTTGTAGATCAACAGCAGGTTAAGAAAGATCGA	1.66	0.684	-0.0164	0.918	-0.793	0.178	-0.2	0.544	0.0361	0.0725	0.0548	0.165	-0.0185	0.681	0.512	0.308	-0.504	0.341	-0.471
TCGAGTAGGGTACCAATGGGGCATTCAGCTTTCT	1.51	1.1	-1.19	-0.695	-0.571	-0.333	-0.807	-0.262	-1.44	0.103	0.23	-0.106	-0.439	-0.161	0.0647	-0.59	-0.915	-0.337	-0.697
ACTAGGAGGCCAAGTTTGGGTCACTCAAACAAAG	1.22	1.95	-0.886	-1.06	1.15	1.22	0.347	1.83	0.176	2.43	2.66	3.46	2.56	0.0297	1.08	2.74	1	1.08	0.935
